# Source: PubChem BioAssay AID720708 (National Center for Advancing Translational Sciences (NCATS), 2013)
# Out of some 360,000 compounds screened, about 660 (0.18%) were called active. Another 2% or so got no clear call; they are omitted. The entries come from a sample that favours actives as a whole. Unmarked numbers belong to inactive results. Calls come from the whole dose curve; as a rule, active = well fitted inhibition curve with a large enough effect; inconclusive = small, poorly fitted or top-dose-only effect; inactive = no such curve, though single readings can be large or run the other way.
# Target: Rap guanine nucleotide exchange factor 4 (Homo sapiens) (UniProt Q8WZA2)
# Sequence (Q8WZA2 whole entry, looked up): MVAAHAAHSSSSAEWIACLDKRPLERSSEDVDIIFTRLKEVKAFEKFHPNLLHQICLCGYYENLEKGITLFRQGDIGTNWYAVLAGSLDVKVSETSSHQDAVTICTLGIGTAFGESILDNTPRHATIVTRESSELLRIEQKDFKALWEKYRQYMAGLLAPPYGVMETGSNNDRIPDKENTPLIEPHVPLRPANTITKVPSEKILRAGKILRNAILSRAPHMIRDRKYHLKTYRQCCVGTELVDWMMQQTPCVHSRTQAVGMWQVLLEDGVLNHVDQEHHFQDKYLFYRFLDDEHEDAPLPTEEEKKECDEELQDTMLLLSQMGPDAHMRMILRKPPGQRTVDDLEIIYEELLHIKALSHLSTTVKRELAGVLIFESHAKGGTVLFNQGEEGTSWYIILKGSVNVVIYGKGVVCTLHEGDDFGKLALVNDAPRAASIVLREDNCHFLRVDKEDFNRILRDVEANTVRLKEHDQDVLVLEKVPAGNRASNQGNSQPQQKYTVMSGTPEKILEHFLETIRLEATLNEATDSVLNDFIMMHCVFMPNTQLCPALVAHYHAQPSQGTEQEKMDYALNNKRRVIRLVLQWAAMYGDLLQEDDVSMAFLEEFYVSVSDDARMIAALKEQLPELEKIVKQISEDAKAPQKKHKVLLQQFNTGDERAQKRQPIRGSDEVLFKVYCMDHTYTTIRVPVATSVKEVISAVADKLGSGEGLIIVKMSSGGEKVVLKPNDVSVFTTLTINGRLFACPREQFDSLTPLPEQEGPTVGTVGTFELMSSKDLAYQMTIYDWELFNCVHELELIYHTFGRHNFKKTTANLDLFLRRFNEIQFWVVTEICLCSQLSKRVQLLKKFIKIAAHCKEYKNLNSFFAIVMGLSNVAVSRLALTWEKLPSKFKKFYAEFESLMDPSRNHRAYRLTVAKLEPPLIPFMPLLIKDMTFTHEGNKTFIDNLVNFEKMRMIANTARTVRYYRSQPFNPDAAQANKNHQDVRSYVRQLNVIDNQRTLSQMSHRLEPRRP
# Test: qHTS for Antagonist of cAMP-regulated guanine nucleotide exchange factor 2 (EPAC2): primary screen; note: nearly all actives have a fitted effect of over 45% in size
# Conditions: EPAC2 GEF exchange of Rap1B-BODIPY-GDP, fluorescence; series mostly up to 114 µM; activity, negative = inhibition: at the top concentration
# % is set by controls: 0 for no effect and ±100 for the full control effect; potency is the fitted concentration of half-maximal effect.
SMILES,"activity, negative = inhibition",Potency
COC(=O)[C@@]12C[C@@H](CC(=O)N3CCC(c4ccccc4)CC3)C(=O)N(Cc3ccccc3)C1=CCC(C)(C)C2,-12%,
CC(C)Nc1ccc(-n2nc3ccccc3[n+]2[O-])cc1,-16.6%,
COc1ccc(C2CC(c3cccs3)=Nc3ccccc3S2)cc1OC (centres undefined),-8.88%,
CCc1c(-c2ccc(F)cc2)ncn1Cc1cccc(-c2ccccc2)c1,0.933%,
CC1(C(=O)NS(=O)(=O)c2cccc(OC(F)F)c2)CCN1C(=O)COc1ccc(Cl)cc1 (centres undefined),7.7%,
Cn1nnnc1SCC(=O)NNC(=O)c1ccc(Br)cc1,2.81%,
C[N+](C)(C)CCNC(=O)c1cc[n+](Cc2ccccc2)c(/C=N/O)c1,-2.59%,
COC(=O)Cc1ccc(N(Cc2ccccc2F)S(=O)(=O)c2ccc(Br)cc2)cc1,-3.01% [at 57.1 µM],
COC(=O)c1ccccc1OCC(=O)N1CCN(c2ccc(Cl)cc2)CC1,-26.2%,
COc1ccc(NC(=O)C2(C)Cc3c(-c4ccc(C(N)=O)cc4)ccnc3O2)cc1 (centres undefined),-23%,
CCNC(=S)N1CCC(c2nc3cc(C)c(C)cc3[nH]2)CC1,-4.52%,
CCOC(=O)[C@]12CCCC=C1N(Cc1ccc(Cl)cc1Cl)C(=O)[C@H](CC(=O)N1CCCCC1)C2,-17.7%,
Oc1c(Cl)cc(Cl)c(Cl)c1Cc1c(O)c(Cl)cc(Cl)c1Cl,,31.6 µM (active)
CCCCOCCCNC(=O)C[C@@H]1C[C@@]2(C(=O)OCC)CCCC=C2N(CCC2=CCCCC2)C1=O,-26.5%,
COc1ccc(C(CCN(Cc2ccc(OC)c(OC)c2)C(=O)CCl)c2ccccc2)cc1 (centres undefined),-0.0248%,
O=C1N[C@H](Cc2ccccc2)C(=O)N[C@H]1Cc1cn(S(=O)(=O)c2ccccc2)c2ccccc12,6.85%,
C/C(=N\NC(=O)c1cccnc1)c1ccc(-n2ccnc2)cc1,4.67%,
O=c1[nH]cnc(O)c1C(c1ccc(F)cc1)c1c(O)nc[nH]c1=O,3.99%,
O=C1OCCN1C(=O)[C@H]1[C@H](c2ccc(Cl)cc2)C(c2cccc(Cl)c2)=NN1c1ccc(Br)cc1,-3.4%,
COc1ccccc1NC(=O)CCSc1nnc(-c2ccc(O)cc2)o1,0.744%,
S=C(Nc1ccc2c(c1)OCO2)N1CCCC1,1.35%,
CN(Cc1ccccc1)C(=O)COc1ccccc1,6.28%,
Cc1ncc(CO)c(/C=N/NC(=O)c2cccc(S(=O)(=O)N3CCCC3)c2)c1O,19%,

SMILES,"activity, negative = inhibition",Potency
CN(C(=O)CSc1nnc(N)s1)c1c(N)n(Cc2ccccc2)c(=O)[nH]c1=O,2.51%,
COC(=O)[C@]12CCCCC=C1N(Cc1ccccc1)C(=O)[C@H](CC(=O)NCc1ccc(C)o1)C2,-13.8%,
Cc1ccc(C)c(-n2ccnc2SCC(N)=O)c1,19%,
O=C1Nc2ccccc2-n2nnnc2C1N1CCN(c2cccc(C(F)(F)F)n2)CC1 (centres undefined),-21.8%,
C[C@@H]1CN([C@@H](C)CO)S(=O)(=O)c2ccc(C#Cc3cccc(F)c3)cc2O[C@H]1CN(C)S(=O)(=O)c1cn(C)cn1,-4.79%,
CC(=O)Nc1ccc(SC[C@H](Cc2ccccc2)N2CC[C@@H](C)CCC2=O)cc1,-23.3%,
CC(=O)NCCC(=O)Nc1nc(C)c(Cc2ccc3c(c2)OCO3)s1,-1.46%,
CCN1CC=C2C(C#N)=C(N)C(C#N)(C#N)[C@H](c3ccoc3)[C@H]2C1,-4.17%,
NC(Cc1ccccc1)c1csc(Nc2cc(Oc3ccccc3)ncn2)n1 (centres undefined),2.53%,
CC1(C(=O)NCc2ccccc2)CSCC(=O)N1CCCn1ccnc1 (centres undefined),1.16%,
O=C(O)c1ccccc1N=N/C(=N/Nc1cc(S(=O)(=O)O)ccc1O)c1ccccc1,,50.1 µM (active)
CCCNC(=O)C1(C)CCN1C(=O)C1(c2ccccc2)CC1 (centres undefined),-8.53%,
Cc1cc(C(=O)CC#N)c(C)n1-c1c(C)n(C)n(-c2ccccc2)c1=O,-4.76%,
Cc1ccc(Nc2cc(C)nc3c(C)ccc([N+](=O)[O-])c23)cc1,,44.7 µM (active)
COc1ccc(C(=O)c2c(C)oc3cc([N+](=O)[O-])c(O)c([N+](=O)[O-])c23)cc1,-20.1%,
COc1ccc(CN2C(=O)C(CC(=O)NCCCCc3ccccc3)CC(C(=O)N3CCOCC3)=C2C)cc1 (centres undefined),4.13%,
CCCCn1nc(C(=O)OCC(=O)Nc2sccc2C(N)=O)c2ccccc2c1=O,-10.1%,
CO[C@@H]1CN(C)C(=O)c2cc(NC(=O)C3CC3)ccc2OC[C@H](C)N(C(=O)CN2CCOCC2)C[C@@H]1C,3.76%,
CCOc1ccc(S(=O)(=O)N2CCC(C(=O)NCc3ccccn3)CC2)cc1Cl,0.26%,
CCc1ccc(Oc2nc([N+](=O)[O-])nn2C)cc1,-13.8%,
COc1ccccc1C1CC(=O)n2c(nc(-c3ccccc3)c2-c2ccccc2)S1 (centres undefined),-4.91%,
COCOCCn1cc(CN2CCS(=O)(=O)N(Cc3ccc(-c4ccccc4)cc3)C(CC(C)C)C2=O)nn1 (centres undefined),,10 µM (active)
O=c1cccc(-c2ccc(Br)cc2)o1,4.24%,

SMILES,"activity, negative = inhibition",Potency
c1ccc(-c2ccnc3nc(-n4cccc4)nn23)cc1,-2.79%,
COc1ccccc1C(CNC(=O)c1ccc(C)c(S(=O)(=O)N2CCCCC2)c1)N(C)C (centres undefined),-3.77%,
O=C(Nc1ccc2c(c1)OCCO2)C1c2ccccc2OCC(=O)N1Cc1ccccn1 (centres undefined),-1.56%,
COC(=O)[C@@]12C[C@@H](CC(=O)N3CCCCC3)C(=O)N(Cc3ccc4c(c3)OCO4)C1=CCC(C)(C)C2,-2.4%,
Cc1cccc(C)c1NC(=O)C(c1cccc2ccccc12)n1c(=O)c(-c2ccco2)nc2ccccc21 (centres undefined),5.32%,
COc1ccc(Oc2cn[nH]c2-c2ccc(OC)cc2O)cc1,,56.2 µM (active)
COc1cc(OC)cc(C(=O)Nc2nnc(SCC(=O)NCC3CCCO3)s2)c1 (centres undefined),7.54%,
COc1ccc(-c2c(C(C)=O)c(C)nc3sc4c(=O)n(-c5ccc(C)cc5)nnc4c23)cc1,-4.14%,
COc1ccc(N(CC(=O)NC2CCCCC2)S(=O)(=O)c2c(C)[nH]c(=O)[nH]c2=O)cc1,-0.251%,
CN[C@H]1C[C@H]2c3cc(Oc4ccccc4C)ccc3CCN2C(=O)[C@H]1[C@H](C)O,9.66%,
O=C(Cn1cc(C(=O)C2CC2)c2ccccc21)Nc1ccccc1Cl,-4.51%,
CCOC(=O)c1c(-c2ccccc2)oc2cc(Br)c(O)c(C=O)c12,0.194%,
Nc1nc(SCC(=O)NN(c2ccccc2)c2ccccc2)n[nH]1,1.72%,
COc1ccc(C(C)NC(=O)C23CC4CC(CC(C4)C2)C3)cc1 (centres undefined),-0.52%,
CCC(=O)N1CCc2cc(S(=O)(=O)NC(C(=O)N3CCc4ccccc4C3)C(C)C)ccc21 (centres undefined),4.59%,
Cc1cc(C)cc(NC(=O)NC2CCN(CC(=O)Nc3cccc(Cl)c3C)CC2)c1,1.59%,
Cc1ccc2cccc([N+](=O)[O-])c2n1,0.105%,
COc1ccc(C(O)C(O)(C(=O)OC(C)C)c2ccc(C)cc2)cc1 (centres undefined),-10.2%,
C/C(=N\N(C)C)c1ccc(OCCOc2ccc([N+](=O)[O-])cc2)cc1,1.58%,
O=[N+]([O-])c1ccccc1Nc1ccc(O)cc1,-11.1%,
O=C(COc1nc2ccccc2nc1N1CCOCC1)NCC(F)(F)F,1.12%,
O=C(c1cccc(S(=O)(=O)N2CCCC2)c1)N(Cc1ccco1)C1CCS(=O)(=O)C1 (centres undefined),-2.8%,
N#C[C@]1(S(=O)(=O)c2ccccc2)C[C@@H]2ON=C(c3cccc(Br)c3)[C@@H]2C1,7.16%,
